Screen size: about 68,000 compounds; about 2,700 (4%) showed an effect of 50% or more. The entries come from a sample that favours strong results as a whole.
test system: Plasmodium berghei; experiment: Screen against P. berghei liver stage (PbLuc), transformed with Luciferase, at 2uM; type: functional, HepG2; conditions: tested at 2 uM

**Q.** How did the INHIBITION turn out when `CCn1cnnc1C1CCN(C(=O)COc2ccccc2OC)CC1` was run?
**A.** -16.51%

**Q.** How did the INHIBITION turn out when `Cc1ncc(CN(C)C(=O)Nc2cccc(CN3CCOC3=O)c2)s1` was run?
**A.** 56.2%

**Q.** `Cc1ccc(-c2nnc(CN3CCOC(Cn4cccn4)C3)o2)cc1` (stereo not drawn) was tested. Which INHIBITION did it give?
**A.** -47.05%

**Q.** Which INHIBITION does the source give for `Cc1cnc(N2CCC3(CC(=O)N(Cc4csc(C)n4)C3)C2)nc1` (stereo not drawn) here?
**A.** 25.43%

**Q.** How did the INHIBITION turn out when `O=C(NCC1CC1)C1CN(Cc2ccncc2)Cc2ccnn2C1` (stereo not drawn) was run?
**A.** 7.55%

**Q.** For `O=C(Nc1ccccc1-c1ccccc1)N1C[C@@H]2CNC[C@]2(C(=O)O)C1`, which INHIBITION is on record?
**A.** 14.54%

**Q.** Which INHIBITION does the source give for `O=C(Cn1ccc2ccc(Cl)cc21)NCc1ccc(C(=O)O)cc1` here?
**A.** 30.98%

**Q.** With `CCCn1nccc1C(=O)N1CCN(C2CCc3ccccc3C2)CC1` (stereo not drawn) as the compound, how does the INHIBITION read?
**A.** 57.85%

**Q.** With `COC(=O)NCC(=O)N1CCC(Oc2cccc(C)c2)CC1` as the compound, how does the INHIBITION read?
**A.** -31.79%

**Q.** `CCN1C[C@@H]2CN(S(=O)(=O)c3cccs3)C[C@@H]2C1=O` was tested. Which INHIBITION did it give?
**A.** 62.25%

**Q.** `CC1CCCCN1C(=O)COc1nc(C(C)(C)C)no1` (stereo not drawn) was tested. Which INHIBITION did it give?
**A.** 47.04%

**Q.** With `Cc1noc(C)c1CNc1ccc2nc(C3CC3)sc2c1` as the compound, how does the INHIBITION read?
**A.** 25.21%

**Q.** How did the INHIBITION turn out when `Cc1nc(CN(C)C)cc(N2CCCC(COc3ccc(F)cc3)C2)n1` (stereo not drawn) was run?
**A.** 40.47%

**Q.** Which INHIBITION does the source give for `Cc1cc(C)nc(C2CCCN2C(=O)c2cnccn2)n1` (stereo not drawn) here?
**A.** -48.89%

**Q.** How did the INHIBITION turn out when `Cn1ccc(C(=O)N2C[C@@H]3CN(CC4CC4)CCO[C@@H]3C2)n1` was run?
**A.** 42.79%

**Q.** Which INHIBITION does the source give for `O=C(c1cscn1)N1C[C@@H]2C[C@@H](c3nnc(C4CC4)o3)O[C@@H]2C1` here?
**A.** -4.1%

**Q.** How did the INHIBITION turn out when `CC1CCN(S(=O)(=O)N2Cc3ccccc3C[C@H]2C(N)=O)CC1` was run?
**A.** 21.37%

**Q.** How did the INHIBITION turn out when `COc1cccc([C@H]2CN(C(=O)c3ccccc3)[C@@H]3CCCN[C@H]23)c1` was run?
**A.** 34.48%

**Q.** For `Oc1cccc(-c2cc(CC3(N(CC4CC4)CC4CC4)COC3)no2)c1`, which INHIBITION is on record?
**A.** -4.2%

**Q.** With `O=C(c1cccc(CNCC=Cc2ccccc2)c1)N1CCCC1` as the compound, how does the INHIBITION read?
**A.** 4.49%

**Q.** `CN(Cc1c(F)cccc1Cl)C(=O)Cn1cnc(C#N)n1` was tested. Which INHIBITION did it give?
**A.** -6.73%

**Q.** With `CN(C(=O)CCC(F)(F)F)c1cccc2ncccc12` as the compound, how does the INHIBITION read?
**A.** 59.67%

**Q.** For `COc1c(CNC(C)C(=O)NC2CCCC2)c(C)nn1C` (stereo not drawn), which INHIBITION is on record?
**A.** 60.34%

**Q.** Which INHIBITION does the source give for `CC(C)(O)CN1CCN(C(=O)c2sccc2C#N)CC1` here?
**A.** -29.69%

**Q.** For `c1cnc(N2CCC(c3csc(Nc4cnccn4)n3)CC2)nc1`, which INHIBITION is on record?
**A.** -41.06%

**Q.** `CN1C(=O)C2(CC(=O)Nc3c2cnn3C(C)(C)C)c2c(Cl)cccc21` (stereo not drawn) was tested. Which INHIBITION did it give?
**A.** -20.78%

**Q.** How did the INHIBITION turn out when `Fc1ccc(NCc2ncc[nH]2)cc1Br` was run?
**A.** 56.21%

**Q.** `CCOc1ccc(CNCC(O)c2ccccc2)cc1Cl` (stereo not drawn) was tested. Which INHIBITION did it give?
**A.** 38.61%

**Q.** With `Cc1nccn1C1CCCN(C(=O)c2cccc(S(C)(=O)=O)c2)C1` (stereo not drawn) as the compound, how does the INHIBITION read?
**A.** 5.72%

**Q.** With `COC(=O)C1CCCN1C(=O)c1ccc(Cl)cc1F` (stereo not drawn) as the compound, how does the INHIBITION read?
**A.** -8.14%

**Q.** With `CCc1nc(C2CCCN2Cc2ccno2)no1` (stereo not drawn) as the compound, how does the INHIBITION read?
**A.** -62.13%

**Q.** With `Cc1cc(C)nc(NCc2cc3n(n2)CCCN(C(=O)C2CCC2)C3)n1` as the compound, how does the INHIBITION read?
**A.** -4.53%

**Q.** For `O=C(c1cscn1)N1CCCC2(CCN2Cc2cccc(F)c2)C1` (stereo not drawn), which INHIBITION is on record?
**A.** 37.33%

**Q.** `CC(=O)N1CCCN(C(=O)c2ccc(=O)n(C)c2)c2ccccc21` was tested. Which INHIBITION did it give?
**A.** 28.18%

**Q.** For `CCOc1nnc(CN2CCC(c3cc4ccccc4[nH]3)CC2)s1`, which INHIBITION is on record?
**A.** 38.33%

**Q.** For `COc1ccc(CN2CCN(C(=O)c3ccc(C)n3C)CC2)cc1`, which INHIBITION is on record?
**A.** -10.64%

**Q.** With `CC(C)(C)C(=O)NCCCn1cncn1` as the compound, how does the INHIBITION read?
**A.** 32.55%

**Q.** For `COc1cccc(CC(=O)N2CCC3(CC2)OCCCC3O)c1OC` (stereo not drawn), which INHIBITION is on record?
**A.** 3.4%

**Q.** Which INHIBITION does the source give for `O=C(c1ccncc1)N1CCC(Oc2cccc(C(F)(F)F)c2)CC1` here?
**A.** 26.74%

**Q.** With `COCCNC(=O)Cn1cc2c(n1)c(C)nn2C(C)C` as the compound, how does the INHIBITION read?
**A.** -28.32%

**Q.** How did the INHIBITION turn out when `CN(C)CCOCC1CN(Cc2cccs2)Cc2ccnn2C1` (stereo not drawn) was run?
**A.** -85.93%

**Q.** With `COCCN1CCC(CNC(=O)C2(c3ccc(Br)cc3)CCCC2)C1` (stereo not drawn) as the compound, how does the INHIBITION read?
**A.** 66.2%

**Q.** For `Cc1c(C(=O)N2CCN(C)[C@@H]3CS(=O)(=O)C[C@@H]32)[nH]c2ccc(F)cc12`, which INHIBITION is on record?
**A.** 28.95%

**Q.** `COCCCC(=O)Nc1cc(Cl)c(Cl)cn1` was tested. Which INHIBITION did it give?
**A.** 66.26%

**Q.** How did the INHIBITION turn out when `CNc1nc2cn(Cc3ccc(Cl)cc3)c(=O)c-2c[nH]1` was run?
**A.** 16.38%

**Q.** How did the INHIBITION turn out when `CCOCc1cncc2c1CCN(S(=O)(=O)c1cccc(C)c1)C2` was run?
**A.** 9.36%

**Q.** For `CCCC(=O)N1CCN(CCN(C)C)c2nc(C)ccc2C1`, which INHIBITION is on record?
**A.** 19.51%

**Q.** `COc1cccc(Cn2cc(C3=CCN(CCO)CC3)cn2)c1` was tested. Which INHIBITION did it give?
**A.** 13.24%

**Q.** For `CCOCc1cnc2n1CCN(C(=O)Cc1cccs1)C2C` (stereo not drawn), which INHIBITION is on record?
**A.** -24.63%

**Q.** How did the INHIBITION turn out when `c1cc(CN2C[C@@H]3OCCN(CCN4CCCC4)[C@@H]3C2)co1` was run?
**A.** 2.87%

**Q.** Which INHIBITION does the source give for `Cc1ccc(S(=O)(=O)N2CCC(S(=O)(=O)c3nncn3C)CC2)cc1C` here?
**A.** -19.3%

**Q.** `CNC(=O)c1sccc1S(=O)(=O)Nc1ccc(C)cc1` was tested. Which INHIBITION did it give?
**A.** 52.36%

**Q.** With `CCOc1ncccc1CNS(=O)(=O)c1ccc2c(c1)CCCC(=O)N2` as the compound, how does the INHIBITION read?
**A.** 20.35%

— ChEMBL document CHEMBL4513216, “Probing the Open Global Health Chemical Diversity Library for Multistage-Active Starting Points for Next-Generation Antimalarials” (ACS Infect Dis, 2020)
